Results on 7 compounds are retold here after PubChem BioAssay.

Test [1] can be described thus: stimulators of nuclear beta-catenin in C2C12, primary screen, imaging, WNT3A-conditioned medium, mouse C2C12, NPC library (AID 1117326; in the data active means nuclear beta-catenin stimulation mostly above about 4.2%, no sharp cut-off; inactive means mostly below about 10%). The note with it: stronger effect = higher value.
Test [2] in a line: stimulators of insulin release from INS-1E, primary screen, cell-based, 5 mM glucose, NPC library (AID 1117329;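 active means compound raises insulin release from rat beta cells at 5 mM glucose, no numeric limit stated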). The note with it: rat INS-1E insulin secretion, at 10 µM, stronger effect = higher value.
A short description of test [3]: growth inhibition of GSK3B-pretreated HCT116 cells – cell-based, CellTiter-Glo, 0.2 to 20 µM (AID 1117336;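 active means compounds lowering colon cancer cell viability after pretreatment blocking the GSK3B kinase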). The note with it: HCT116 viability after GSK3B inhibitor, at 20 µM, stronger effect = higher value. Background: Cellular ATP, detected with luciferase, serves as a proxy for viable cell number.
The nature of test [4]: inhibition of endothelial tube formation, primary screen, imaging, VEGF stimulated, CD31 staining, tube area, NPC library (AID 1117340;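 active means compound that reduces growth-factor-driven endothelial tube area in a mixed cell culture, no cutoff stated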). The note with it: VEGF-stimulated ADSC/ECFC co-culture, at 10 µM, stronger effect = higher value.
A short description of test [5]: glucagon-like peptide 1 release enhancers, primary assay, NCI-H716 cell line, NPC library (AID 1117341;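 active means compound raises GLP1 secretion from the human gut endocrine cells, with no numeric limit stated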). The note with it: NCI-H716 cells, at 10 µM, stronger effect = higher value.
Test [6] can be described thus: HCT116 colon cancer cell growth inhibition, primary screen, CellTiter-Glo luminescence, NPC library (AID 1117342;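 active means compounds that lower survival of HCT116 colon cancer cells in the luminescence readout, no numeric limit stated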). The note with it: at 20 µM (top of the series).
The nature of test [7]: CellTiter-Glo luminescent readout of SW480 viability loss, NPC library primary (AID 1117343;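 active means compounds that lower viability of the colon cancer cells in the luminescence readout, with no numeric limit stated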). The note with it: CellTiter-Glo luminescence; at 20 µM (top of the series) unless noted.
Test [8] is described as follows: decreased DLD-1 cellular survival, CellTiter-Glo luminescent readout, NPC compound collection, primary HTS (AID 1117346;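 active means compounds that lower survival of DLD-1 colon cancer cells in the luminescence readout, no cutoff given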). The note with it: DLD-1 viability, CellTiter-Glo luminescence; at 20 µM (top of the series).
Test [9] in a line: sensitizers of A549 cells to miR-34 induction, primary screen, imaging, A549 dox-inducible miR-34, nuclei and caspase counts (AID 1347080;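 active means compounds whose cell count with miR-34 switched on is under 0.7 times the count with it off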). The note with it: A549 miR-34 inducible, Hoechst nuclei count, 48 h.
The nature of test [10]: survival rescue of mitochondrial mutant cells in low glucose, primary screen, MELAS cybrids, Rieske KO mouse fibroblasts, CellTiter-Glo (AID 1508586;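 active means mean z-score across replicates of 1.96 or higher in either the MELAS or the Rieske mutant cell line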;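 further: z relative to plate mean and SD of compound and empty wells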).
Test [11] is described as follows: viability rescue of complex I mutant cybrids, primary screen, cell-based, galactose medium, ATP luminescence (AID 1645843;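 active means z-score of at least 1.8 in each of two replicates, scored against plate mean and spread of sample wells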;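 further: positive z means more ATP and so rescue of galactose-driven cybrid death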). The note with it: complex I mutant cybrid cells, 72 h, stronger effect = higher value.
Test [12] can be described thus: liver-stage malaria parasite growth inhibition, primary screen, cell-based, HepG2, luciferase luminescence, HepG2 viability (AID 624349).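 Further: 100% = mean of DMSO negative control wells on the same plate.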 The note with it: P. berghei liver stage in HepG2, luciferase luminescence, concentration not given here; parasite load remaining: stronger effect = lower value; viability: measured here: HepG2 viability without parasites.
The target in test [13] is NAD(+) hydrolase SARM1 (Homo sapiens) (UniProt Q6SZW1). The test is described as follows: SARM1 TIR NADase inhibitors, cell lysate, NAD-Glo luminescence (AID 1508614;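 active means compound whose remaining NAD level is above about 45 nM, limit read from the data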). The note with it: SAM-TIR HEK293T lysate NADase, at 1 µM, stronger effect = higher value.
Setting [14] is: stronger effect = lower value, cell number ratio, induced over uninduced.
Where [15] appears, read: measured here: relative caspase fold change +Dox/-Dox.
The mark [16] stands for this setting: measured here: total cells with miR-34 induction, stronger effect = lower value.
[17] abbreviates: measured here: total cells without miR-34 induction.
The mark [18] stands for this setting: MELAS cybrid survival, CellTiter-Glo 48 h, stronger effect = higher value.
Where [19] appears, read: Rieske KO mouse fibroblast survival, CellTiter-Glo 72 h.

“And” between values parts separate entries of the source, which are not always exact repeats. Equal entries are not always repeated. The source made the active and inactive calls. Unless noted, no stated cut-off is given here; in the data, active means parasite load remaining mostly below about 12% (no sharp cut-off); inactive means mostly above about 10%.

Sequence of NAD(+) hydrolase SARM1 (Homo sapiens) (Q6SZW1 whole entry, looked up): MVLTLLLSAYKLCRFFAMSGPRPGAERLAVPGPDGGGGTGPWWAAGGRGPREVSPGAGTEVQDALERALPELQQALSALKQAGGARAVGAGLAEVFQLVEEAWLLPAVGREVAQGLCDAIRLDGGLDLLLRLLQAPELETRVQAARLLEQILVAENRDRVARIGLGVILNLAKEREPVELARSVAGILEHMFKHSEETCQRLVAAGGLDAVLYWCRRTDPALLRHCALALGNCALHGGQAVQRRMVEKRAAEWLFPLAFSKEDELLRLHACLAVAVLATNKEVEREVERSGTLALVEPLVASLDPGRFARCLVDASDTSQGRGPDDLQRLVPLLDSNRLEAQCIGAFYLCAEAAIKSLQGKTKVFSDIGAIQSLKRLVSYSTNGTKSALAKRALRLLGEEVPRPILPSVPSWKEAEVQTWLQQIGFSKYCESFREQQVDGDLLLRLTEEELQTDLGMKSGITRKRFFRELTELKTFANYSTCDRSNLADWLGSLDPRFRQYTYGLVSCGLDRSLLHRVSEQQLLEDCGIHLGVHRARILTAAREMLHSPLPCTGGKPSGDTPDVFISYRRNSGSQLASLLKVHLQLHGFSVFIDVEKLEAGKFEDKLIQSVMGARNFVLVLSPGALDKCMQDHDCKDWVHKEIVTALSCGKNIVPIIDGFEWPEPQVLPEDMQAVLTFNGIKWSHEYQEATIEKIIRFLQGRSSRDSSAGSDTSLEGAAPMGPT

For the compound `O=C(O)Cc1cccc2ccccc12`, the nuclear beta-catenin stimulation in [1] (at 10 µM) is -0.7% (inactive); in [1] (stimulation, at 2 µM), 0.6%. Also, in test [2], the insulin secretion stimulation was -1.5% (inactive). Also, the viability decrease in test [3] was -6.45% (inactive). For the same compound, in test [4], the tube area decrease is 0% (inactive). In addition, the GLP1 secretion stimulation in test [5] is 1.9% (inactive). Besides, the inhibition of viability in test [6] is 12.9% (inactive). Besides, the values for the viability decrease (inhibition) in [7] and in test [8] were 39.8% (inactive) and -0.4% (inactive), respectively. The fold change was 0.971 (inactive) in test [9] (setting [14]) and 1.32 in test [9] (setting [15]). Moreover, the cell count in test [9] (setting [16]) was found to be 8040; in [9] (setting [17]), 8280. Besides, the z-score in test [10] (setting [18]) was 0.391 (inactive); in [10] (setting [19]), -0.24; in test [11] it was 0.46 (inactive).

Broadly, the viability is a read-out of living cells in per cent, often relative to untreated cells. As for `C#CC1(O)CC[C@H]2[C@@H]3CCC4=CCCC[C@@H]4[C@H]3CC[C@@]21C` (some centres undefined), the parasite load remaining in test [12] was 25.2% (inactive) and 119% (inactive). Besides, the viability in test [12] is 48.4% and 91.7%. Moreover, the nuclear beta-catenin stimulation was 0.9% (inactive) in test [1] (at 10 µM) and 0.1% in [1] (stimulation, at 2 µM). The insulin secretion stimulation in test [2] was 16.9% (inactive). Further, in [3], the viability decrease was 110% (active). Besides, the tube area decrease in test [4] was 14.7% (inactive). Further, in [5], the GLP1 secretion stimulation is 20.3% (active). In test [6], the inhibition of viability was 113% (active). In addition, the viability decrease (inhibition) in test [7] is 132% (active); in test [8] it was 102% (active). The fold change in test [9] (setting [14]) was 0.949 (inactive); in test [9] (setting [15]), 1.31. The figures for the cell count in test [9] (setting [16]) and in test [9] (setting [17]) were 8290 and 8740, respectively. The z-score in test [10] (setting [18]) is 0.595 (inactive); in test [10] (setting [19]), 0.485.

As for `C=C1C[C@H]2[C@@H]3C=C(C)C4=CC(=O)CC[C@]4(C)[C@H]3CC[C@]2(C)[C@@]1(OC(C)=O)C(C)=O`, the parasite load remaining in test [12] is 14.5% (inactive). Also, the viability in [12] was found to be 66%. In addition, the nuclear beta-catenin stimulation in [1] (at 10 µM) was -0.2% (inactive); in test [1] (stimulation, at 2 µM), 0.8%. Also, in test [2], the insulin secretion stimulation was 0.5% (inactive). Moreover, the viability decrease in test [3] was 37.4% (inactive). Further, in test [4], the tube area decrease was -17.7% (inactive). Moreover, the GLP1 secretion stimulation in test [5] is -1.4% (inactive). Also, the inhibition of viability in test [6] was 62% (active). Also, the viability decrease (inhibition) is 61.1% (active) in test [7] and 53.6% (active) in [8]. Further, the fold change in [9] (setting [14]) is 0.868 (inactive); in test [9] (setting [15]) it was 1.42. Besides, the cell count in [9] (setting [16]) was found to be 5790; in test [9] (setting [17]), 6660. For the same compound, the z-score is 0.533 (inactive) and 0.334 (inactive) in test [10] (setting [18]); 0.392 and 1.14 in test [10] (setting [19]); -0.29 (inactive) in [11]. For the same compound, in [13], the remaining NAD was 15 nM (inactive).

Consider `CC(=O)N(CC(O)CO)c1c(I)c(C(=O)NCC(O)CO)c(I)c(C(=O)NCC(O)CO)c1I` (centres undefined), for which the parasite load remaining in test [12] was 114% (inactive) and 69.4% (inactive). Besides, the viability in test [12] is 108% and 73.4%. For the same compound, the nuclear beta-catenin stimulation in test [1] (at 10 µM) is -2.4% (inactive); in [1] (stimulation, at 2 µM), -1.5%. Further, the insulin secretion stimulation in [2] is 7% (inactive). Further, the viability decrease in test [3] was -5% (inactive). Moreover, the tube area decrease in [4] was 1.5% (inactive). In [5], the GLP1 secretion stimulation is -5.6% (inactive). For the same compound, the inhibition of viability in [6] was 4.5% (inactive). The viability decrease (inhibition) in test [7] is 4.9% (inactive); in test [8] it was 0.4% (inactive). Besides, the fold change in test [9] (setting [14]) is 0.842 (inactive); in [9] (setting [15]), 1.09. Besides, the cell count came out at 8930 in [9] (setting [16]) and 10600 in [9] (setting [17]). Moreover, the z-score is 0.412 (inactive) in test [10] (setting [18]) and -0.115 in test [10] (setting [19]). Moreover, in [13], the remaining NAD is 10 nM (inactive).

As to `Cc1cc2c(OCC(CNC(C)(C)C)OC(=O)c3ccccc3)cccc2[nH]1` (centres undefined), in [12], the parasite load remaining was 45.6% (inactive). The viability in test [12] turned out to be 114%. The nuclear beta-catenin stimulation was -0.6% (inactive) in [1] (at 10 µM) and -2.3% in test [1] (stimulation, at 2 µM). Further, the insulin secretion stimulation in [2] was 38.9% (active). For the same compound, the viability decrease in test [3] was 8% (inactive). Besides, the tube area decrease in test [4] was -1.9% (inactive). Besides, the GLP1 secretion stimulation in test [5] is 8.9% (inactive). For the same compound, the inhibition of viability in [6] is 30.9% (inactive). Besides, the viability decrease (inhibition) in test [7] was -10.4% (inactive); in test [8] it was -25.2% (inactive). Besides, the fold change is 0.853 (inactive) in test [9] (setting [14]) and 1.26 in test [9] (setting [15]). For the same compound, the results for the cell count in test [9] (setting [16]) and in [9] (setting [17]) were 9400 and 11000, respectively. Besides, the z-score in [10] (setting [18]) is -0.871 (inactive); in test [10] (setting [19]), -1.26; in test [11], 0.13 (inactive).

Turning to `OCCOCCN1CCN(C(c2ccccc2)c2ccc(Cl)cc2)CC1` (centres undefined), the parasite load remaining in [12] is 40.8% (inactive) and 106% (inactive). Further, the viability in [12] is 45.3% and 147%. For the same compound, the nuclear beta-catenin stimulation in test [1] (at 10 µM) was 3.6% (inactive); in test [1] (stimulation, at 2 µM), 2.4%. Moreover, in [2], the insulin secretion stimulation was 4.2% (inactive). The viability decrease in test [3] was -78.9% (inactive). In test [4], the tube area decrease was 28% (inactive). The GLP1 secretion stimulation in [5] is 13.3% (inactive). In addition, the inhibition of viability in test [6] was 38.2% (inactive). Also, the viability decrease (inhibition) in test [7] is 46.4% (inactive); in test [8] it was 14.4% (inactive). Moreover, the fold change in test [9] (setting [14]) is 0.893 (inactive) and 0.907 (inactive) and 0.862 (inactive); in test [9] (setting [15]), 1.48 and 0.309 and 0.812. Also, the cell count is 8690 and 7710 and 8370 in test [9] (setting [16]); 9730 and 8500 and 9700 in test [9] (setting [17]). In addition, the z-score in test [10] (setting [18]) was -0.954 (inactive) and -0.244 (inactive) and -0.546 (inactive); in test [10] (setting [19]), 0.434 and -0.172 and -0.069; in [11], -0.645 (inactive).

Regarding `CC(=O)OCC(=O)[C@@]1(OC(C)=O)[C@@H](C)C[C@H]2[C@@H]3C[C@H](F)C4=CC(=O)C=C[C@]4(C)[C@@]3(F)[C@@H](O)C[C@@]21C`, the parasite load remaining in test [12] is 91.6% (inactive) and 91.1% (inactive). Besides, the viability in [12] is 118% and 76.3%. The nuclear beta-catenin stimulation was 2.1% (inactive) in test [1] (at 10 µM) and 0.9% in test [1] (stimulation, at 2 µM). The insulin secretion stimulation in test [2] is 15.2% (inactive). Also, in test [3], the viability decrease is 4% (inactive). For the same compound, the tube area decrease in [4] is -8.8% (inactive). In addition, the GLP1 secretion stimulation in [5] was 1.7% (inactive). Besides, the inhibition of viability in test [6] is 17.6% (inactive). For the same compound, the viability decrease (inhibition) in test [7] was 16.6% (inactive); in [8], 7.1% (inactive). The results for the fold change in test [9] (setting [14]) and in [9] (setting [15]) were 0.811 (inactive) and 1.36, respectively. For the same compound, the cell count in test [9] (setting [16]) came out at 7160; in test [9] (setting [17]), 8820. In addition, the z-score is -0.532 (inactive) in test [10] (setting [18]) and -0.0519 in test [10] (setting [19]). The remaining NAD in test [13] is 10 nM (inactive).
